Among the data in ChEMBL document CHEMBL3433997, “St. Jude Leishmania screening dataset” (2016) are inhibition values, retold here.

Assay type in all cases: functional
Assay [1] addresses Solute carrier family 2, facilitated glucose transporter member 1 (Homo sapiens) (UniProt P11166). The assay can be described thus: ST_JUDE_LEISH: Cytotoxicity at 2uM final concentration against transgenic Leishmania Mexicana promastigotes LmGLUT1 that are glucose transport deficient and complemented with the human glucose transporter GLUT1. Activity is measured by DNA content using SYBR green in vitro.

Assay [2] addresses Hexose transporter 1 (Plasmodium falciparum) (UniProt O97467). Briefly: ST_JUDE_LEISH: Cytotoxicity at 2uM final concentration against transgenic Leishmania Mexicana promastigotes LmPfHT that are glucose transport deficient and complemented with the Plasmodium falciparum hexose transporter. Activity is measured by DNA content using SYBR green in vitro.
In assay [3] the target is Glucose transporter (Leishmania mexicana) (UniProt O61059). Briefly: ST_JUDE_LEISH: Cytotoxicity at 2uM final concentration against transgenic Leishmania Mexicana promastigotes LmGT2 that are glucose transport deficient and complemented with the L. Mexicana glucose transporter 2. Activity is measured by DNA content using SYBR green in vitro.

Chain of Solute carrier family 2, facilitated glucose transporter member 1 (Homo sapiens) (P11166 whole entry): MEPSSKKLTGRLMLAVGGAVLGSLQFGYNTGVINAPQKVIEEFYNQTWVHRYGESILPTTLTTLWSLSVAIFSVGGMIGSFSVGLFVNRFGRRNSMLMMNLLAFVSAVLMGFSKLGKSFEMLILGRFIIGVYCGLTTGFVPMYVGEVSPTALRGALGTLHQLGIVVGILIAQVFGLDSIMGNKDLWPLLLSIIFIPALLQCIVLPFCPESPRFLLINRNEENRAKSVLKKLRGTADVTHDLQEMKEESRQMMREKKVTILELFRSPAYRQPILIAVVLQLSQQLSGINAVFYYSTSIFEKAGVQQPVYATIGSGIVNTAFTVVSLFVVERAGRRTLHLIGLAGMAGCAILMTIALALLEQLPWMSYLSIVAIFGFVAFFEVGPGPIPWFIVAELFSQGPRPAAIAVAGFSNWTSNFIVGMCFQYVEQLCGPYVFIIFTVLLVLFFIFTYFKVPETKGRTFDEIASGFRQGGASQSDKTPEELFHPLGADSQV

For `O=C(Nc1cccc(-c2ccc(-c3nc4cc(C(F)(F)F)ccc4[nH]3)cc2)c1)c1cccnc1`, the inhibition – broadly, the relative decrease from the control value, in per cent – in assay [1] is 3.27%; in assay [2], 1.71%; in assay [3], -0.02%.
Consider `Cc1ccc(NC(=O)c2cccc(CN3CCCN(CC4CCCCC4)CC3)c2)cc1F`, for which the inhibition in assay [1] was -0.17%; in assay [2], 0.26%; in assay [3], 0.75%.
As for `COc1ccc2c(NN=Cc3ccccc3F)ccnc2c1`, the inhibition in assay [1] amounted to 3.28%; in assay [2] it was 2.8%; in assay [3], 2.7%.
For the compound `O=C(Nc1ccc(Cl)c(Cl)c1)C1CCC(=O)N1[C@@H](Cc1ccccc1)C(=O)NCCc1ccc(Cl)cc1` (stereo partly specified), the inhibition turned out to be 0.51% in assay [1], 0.41% in assay [2] and 1.43% in assay [3].
Take `CCCCCCNC(=N)c1ccc(OCCCCCOc2ccc(C(=N)NCCCCCC)cc2)cc1`: the inhibition in assay [1] amounted to 58.5%; in assay [2] it was 59.4%; in assay [3], 37.2%.
On to `CCCCNc1ccc(C(=O)NC2CCN(C[C@H](O)c3ccnc4ccc(OC)cc34)CC2)cc1`, for which the inhibition in assay [1] was 9.46%; in assay [2], 11.8%; in assay [3] it was 3.39%.
In the case of `COC(=O)c1cc(C(=O)CN(Cc2ccccc2)C(C)C)ccc1O`, the inhibition is 4.78% in assay [1], 5.9% in assay [2] and 4.16% in assay [3].
On to `CN(Cc1ccccc1)C1CCCN(c2cc(NC(=O)c3ccc(F)cc3)ccn2)C1` (stereo unspecified), for which the figures for the inhibition in assay [1], in assay [2] and in assay [3] were -0.91%, -2.04% and 0.07%, respectively.
For `COc1cc(OC)nc(-c2cccc(NC(=O)c3ccc4c(=O)n(CCN5CCCCC5)cnc4c3)c2)n1`, the inhibition in assay [1] was 11.9%; in assay [2], 9.45%; in assay [3], 7.35%.
For `OC[C@H](Nc1nc(C(Oc2ccccc2)c2ccccc2)nc2[nH]ncc12)c1ccccc1` (stereo partly specified), the inhibition is 7.13% in assay [1], 4.93% in assay [2] and 4.96% in assay [3].
Consider `COc1ccc2ncc(F)c(CCN3CCC(NCc4ccc5c(c4)CCO5)CC3)c2n1`, for which the inhibition in assay [1] was determined as 16.7%; in assay [2] it was 21.4%; in assay [3] it was 20.6%.
As for `CC(=O)Nc1nc(C)c(-c2csc(Nc3ccc(Cl)cc3)n2)s1`, the inhibition in assay [1] was -0.76%; in assay [2] it was -1.35%; in assay [3] it was -2.23%.
Consider `COc1ccc(NS(=O)(=O)c2ccccc2Br)cc1N1CCN(C)CC1`, for which the inhibition in assay [1] was 0.24%; in assay [2], -0.27%; in assay [3], 3.86%.
For `Cc1cccc2nc(-c3ccc(-c4cccc(NC(=O)Cc5c[nH]cn5)c4)cc3)[nH]c12`, the inhibition is 1.52% in assay [1], 3.26% in assay [2] and -1.21% in assay [3].
`O=C(/C=C/c1ccc(Cl)c(Cl)c1)NCCCCCN1CCCN(C(=O)Nc2cc(Cl)cc(Cl)c2)CC1`: the inhibition in assay [1] was determined as 3.31%; in assay [2] it was 3.85%; in assay [3] it was 6.4%.
`O=C(Cc1n[nH]c(=O)c2ccccc12)Nc1cccc(C(=O)Nc2cccc(C(F)(F)F)c2)c1`: the inhibition in assay [1] was 3.52%; in assay [2] it was 4.12%; in assay [3] it was 2.16%.
In the case of `CCN(CC)CCNC(=O)c1ccc(N/C=C2\C(=O)Nc3ccc(S(=O)(=O)Cc4c(Cl)cccc4Cl)cc32)cc1`, the inhibition is -0.98% in assay [1], -0.63% in assay [2] and -1.08% in assay [3].
On to `Cc1cccc(-c2cccc(CNc3nc(NCCc4ccc(O)cc4)nc(N4CCNCC4)n3)c2)c1`, for which the inhibition in assay [1] worked out at 2.88%; in assay [2], 3.88%; in assay [3], 2.83%.
Take `Cc1ccc(-c2cc(C(=O)Nc3ccc(S(=O)(=O)N4CCCCC4C)cc3)n[nH]2)c(O)c1` (stereo unspecified): the results for the inhibition in assay [1], in assay [2] and in assay [3] were -0.81%, -0.31% and -0.79%, respectively.
Consider `CC(NC(=O)c1ccc(O)c(-c2ccc(Cl)c(Cl)c2)c1)C(=O)NC1CCCCC1` (stereo unspecified), for which the values for the inhibition in assay [1], in assay [2] and in assay [3] were 5.53%, 4.55% and 5.71%, respectively.
`COc1ccc(S(=O)(=O)NC2CCN(c3cc(C)nc(Nc4cccc(C#N)c4)n3)CC2)cc1`: the inhibition in assay [1] was 4.31%; in assay [2], 1.33%; in assay [3], 0.61%.
Take `Cc1cc(N[C@@H](Cc2ccccc2)C(=O)NCc2cccs2)nc(Nc2ccccc2)n1`: the inhibition was 9.96% in assay [1], 9.21% in assay [2] and 3.98% in assay [3].
Consider `COC(=O)CCCOc1cc(Cc2cnc(N)nc2N)cc(OC)c1OC`, for which the values for the inhibition in assay [1], in assay [2] and in assay [3] were 7.51%, 6.32% and 9.19%, respectively.
For `COc1ccc(NC(=O)[C@H](CC(C)C)Nc2ccnc(NCCc3ccc(F)cc3)n2)cc1` the same measures were 1.22%, 1.43% and 1.38%.
For `COc1ccc2nccc([C@@H](O)CN3CCC(NCc4cc5oc(=O)[nH]c5cc4F)CC3)c2c1`, the inhibition in assay [1] was found to be 0.09%; in assay [2] it was 0.65%; in assay [3], 2.44%.
Turning to `COc1ccc2c(Nc3ccc(N4CCN(C)CC4)cc3)cc(C)nc2c1`, the inhibition in assay [1] was found to be 9.36%; in assay [2], 6.21%; in assay [3], 4.55%.
For `COc1cc(OC)c(NC(=O)C2c3ccccc3C(=O)N(CC(C)C)C2c2cccs2)cc1Cl` (stereo unspecified) the same measures were -4.11%, 2.33% and 5.96%.
`CCN1CCC(N(Cc2ccc(-c3ccc(C(F)(F)F)cc3)cc2)C(=O)Cn2c(CCc3cccc(F)c3F)cc(=O)c3ccccc32)C1` (stereo unspecified): the inhibition in assay [1] was 0.08%; in assay [2], 1.38%; in assay [3] it was -0.49%.
Take `COc1ccc(Cl)cc1N1CCN(CCCNC(=O)c2ccc(-c3nc4cnccc4[nH]3)c(Br)c2)CC1`: the inhibition in assay [1] was 0.19%; in assay [2] it was -0.19%; in assay [3], -0.85%.
Regarding `Cc1ccc2[nH]ncc2c1N(CC1CCCCC1)c1ccnc(Nc2ccc(OCC(O)CN3CC=CCC3)cc2)n1` (stereo unspecified), the inhibition in assay [1] was 2.37%; in assay [2], 3.33%; in assay [3], -0.59%.
Regarding `CC(C)CCNc1nc(NCCCc2ccccc2)c2cc(O)ccc2n1`, the inhibition in assay [1] turned out to be 24.8%; in assay [2], 18.8%; in assay [3], 8.25%.
For the compound `CN1CCC(NCc2cccc(-c3ccc(S(=O)(=O)NCCc4ccccn4)cc3)c2)CC1`, the inhibition is 3.76% in assay [1], 2.04% in assay [2] and -2.17% in assay [3].
